# This is a sample that favours compounds with a hit; in the whole collection about 3.5% have one here.
# TEAD-YAP block: TEAD-YAP interaction inhibition, primary screen, TEAD-YAP interaction inhibitor project, luminescence, HEK-TIYL cells; 640,000 tested, 1.4% active; inhibition, % at 9.12 µM; AID 1259422, 2018; TEAD-Gal4/YAP UAS-luciferase luminescence; in the data active = inhibition above about 32%;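 also: 0% = median of test compound wells and 100% = reference inhibitor wells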
# GPR151 activ: activators of human GPR151, primary screen, cell-based, PathHunter beta-arrestin, luminescence; PathHunter beta-arrestin GPR151 cells; 650,000 tested, 1% active; activation, % at 11.2 µM; G-protein coupled receptor 151 (Homo sapiens), Q8TDV0; in the data active = activation above about 4.9%;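 also: 0% = median of compound wells and 100% = cells with positive control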
# Target sequence (Q8TDV0 whole entry, looked up): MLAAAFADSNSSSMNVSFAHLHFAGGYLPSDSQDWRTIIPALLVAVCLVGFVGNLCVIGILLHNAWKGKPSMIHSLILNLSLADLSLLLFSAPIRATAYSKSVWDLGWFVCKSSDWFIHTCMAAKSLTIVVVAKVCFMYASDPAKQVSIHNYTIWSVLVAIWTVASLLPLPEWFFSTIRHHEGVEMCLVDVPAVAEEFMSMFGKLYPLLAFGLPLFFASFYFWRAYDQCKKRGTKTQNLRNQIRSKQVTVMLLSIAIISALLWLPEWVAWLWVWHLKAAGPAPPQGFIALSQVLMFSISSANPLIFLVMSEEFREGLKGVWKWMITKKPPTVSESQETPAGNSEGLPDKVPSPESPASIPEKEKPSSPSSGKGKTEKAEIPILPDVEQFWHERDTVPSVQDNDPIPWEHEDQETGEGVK
# MITF inh: MITF inhibitors, primary screen, biochemical, AlphaScreen, human | Microphthalmia-associated transcription factor (Homo sapiens), O75030 | AlphaScreen MITF homodimerization, bead proximity signal | inhibition, % at 2.6 µM | 650,000 tested, 0.91% active | AID 1259374, 2018; in the data active = inhibition above about 50%;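 also: 0% = vehicle wells with protein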
# FBW7 act: FBW7 E3 ligase activators, primary screen, biochemical, AlphaScreen, human | F-box/WD repeat-containing protein 7 (Homo sapiens), Q969H0 | AlphaScreen FBW7–phospho-cyclin E peptide binding, activator screen | normalized activity (activation), % at 26.1 µM | 650,000 tested, 0.13% active; in the data active = normalized activity above about 1.9%;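 also: purified mutant Fbw7 with reduced substrate affinity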
# Starred values were filed as active, the others as inactive.
SMILES,TEAD-YAP block,GPR151 activ,MITF inh,FBW7 act
COc1ccc2cc(C#N)c(SCC(=O)Nc3ccc(N4CCOCC4)cc3)nc2c1,-4,-1,-6,0
CC(C)c1nnc(C2CCN(C(=O)c3cc4ccccc4[nH]3)CC2)o1,1,2,4,0
CCOC(=O)c1[nH]c(C)c(C(=O)Nc2ccccc2SC)c1C,52*,1,-3,0
CC(=O)Oc1ccc(C(=O)Nc2cc(Cl)ccc2OC(C)=O)cc1,-17,-4,10,0
Cc1ccc(CNC(=O)CCCCn2c(=S)[nH]c3ccsc3c2=O)cc1,-16,0,-16,0
COCCn1c(C)cc(C(=O)CSc2ccc(Cl)cc2)c1C,88*,-3,-9,0
CCN(CC)CCCCCCn1c(C)cc(=O)n(C)c1=O,-1,0,36,0
CC(C)c1nccn1CC1CCN(C(=O)c2ccccc2Cl)CC1,33*,0,9,0
COc1ccccc1NC(=O)C1=C(C)NC2=C(C(=O)CC(C)(C)C2)C1c1cccc(O)c1 (centres undefined),1,-1,11,2.4*
Cc1ccc(OC(=O)N2CCN3C(=O)[C@H](Cc4ccc(O)cc4)NC(=O)[C@H]3C2)cc1,0,0,10,0
O=C(CCc1ccccc1)N1CCN(c2ccccc2)CC1,8,0,-4,0
O=c1c(Oc2ccc(F)cc2)coc2c(O)c(O)ccc12,-7,0,83*,0
Cc1nc(NC(=S)NC(=O)c2ccccc2)sc1C(C)(C)C,37*,0,-3,0
COc1ccc(C2Oc3c(cc(Br)cc3OC)C=C2[N+](=O)[O-])cc1OC (centres undefined),70*,-1,4,0
CS(=O)(=O)c1cccc(S(=O)(=O)N2CCN(Cc3ccccc3)CC2)c1,6,0,-12,0
CC(C)SC1=NSC2=NC(=O)/C(=C\c3ccc([N+](=O)[O-])o3)C(=N)N21,-3,0,72*,0
O=C(CCl)NCCOc1ccccc1,36*,0,-9,0
COc1cc(/C=C/C(=O)N2CCC=CC2=O)cc(OC)c1OC,78*,-2,-9,0
c1cncc(-c2nc3c4ccccc4nc(NCCCN4CCCCCC4)n3n2)c1,69*,0,-8,0
COCCCNC(=O)c1cnc(N2CCN(c3ccccc3OC)CC2)c2ccccc12,38*,-1,13,0
CCCc1nnc2sc(NC(=O)c3cc(OCC)c(OCC)c(OCC)c3)nn12,0,0,13,1
CC(=O)Nc1nc(-c2ccc3c(c2)CCN3C(=O)C2CC2)c(C)s1,75*,1,3,0
NNC(=O)c1cc[n+](Cc2ccc3nsnc3c2)cc1,-3,2,12,0
O=C(O)c1n[nH]c2c1CCCCCC2,-11,1,-7,0
CCCCN(CC)S(=O)(=O)c1ccccc1[N+](=O)[O-],47*,1,8,0
SMILES,TEAD-YAP block,GPR151 activ,MITF inh,FBW7 act
COc1ccc(-c2noc(CC(=O)Nc3cc(C)on3)n2)cc1,2,0,9,0
O=C(NCC1CCCO1)c1ccc(CNc2nc(=S)[nH]c3ccccc23)cc1 (centres undefined),5,1,9,0
COc1ccc(CN2CCN(Cc3cccc(C)c3)CC2)c(OC)c1OC,2,1,33,0
CC1=CC(=O)C(N2CCC(Cc3ccccc3)CC2)=CC1=O,4,-2,60*,0
Cc1occc1-c1nnc(SCc2nc3ccccc3s2)n1C,-18,0,5,0
COc1ccc(CCNc2nc(Nc3ccc(N4CCOCC4)cc3)nc3nc[nH]c23)cc1,49*,3,15,0
CC1(C)CC(=O)C(C(C2=C(O)CC(C)(C)CC2=O)c2ccc([N+](=O)[O-])cc2)=C(O)C1,2,0,-2,0
CCOC(=O)C(NNc1ccccc1)(NC(=O)N(C)C)C(F)(F)F (centres undefined),-14,0,-1,0
COc1cccc(N2C(=O)/C(=C\c3ccc(OC)cc3OC)C(=O)NC2=S)c1,-4,-2,16,0
COc1ccc(C(=O)Nc2sc3c(c2C(=O)O)CCC3)cc1,40*,0,-3,0
COc1ccc(S(=O)(=O)n2c(SCC(=O)Nc3ccc(Oc4ccccc4)cc3)nc3ccc(OC)cc32)cc1,-6,-1,12,1

# Bioassay records (PubChem BioAssay)
